The panel holds about 83,000 compounds, 20% with a hit somewhere; the sample as a whole holds those more often.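 Step 1: grow cells in 96-well plates. Step 2: add test compound at a single concentration. Step 3: incubate 48 h. Step 4: record percent growth.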 Calls of active or inactive are those of the source. The calls were made as follows: active = growth percent below 10; inactive = the rest.
Experiments:
Assay in all cases: NCI-60 one-dose screen, 48 h (100 = growth as untreated, 0 = no growth, -100 = all killed)
Conditions in all cases: 10 µM unless noted
[1] = tested on: SN12C renal
[2] = tested on: UO-31 renal
[3] = tested on: TK-10 renal
[4] = tested on: ACHN renal
[5] = tested on: CAKI-1 renal
[6] = tested on: A498 renal
[7] = tested on: CCRF-CEM leukemia
[8] = tested on: MOLT-4 leukemia
[9] = tested on: SR leukemia

Measured: growth

COc1cc2cc3c(=O)n4c(cc5cc(OC)ncc54)c(=O)n3c2cn1
inactive: [1] 98.6% | [2] 88.8% | [3] 107% | [4] 110% | [5] 98.4% | [6] 104% | [7] 91.9% | [8] 99.2% | [9] 98%

COc1ccc(C(=O)Nc2ccc3nc(N4CCCCC4)cc(C)c3c2)cc1OC
inactive: [1] 88.8% | [2] 98.7% | [3] 104% | [4] 94.9% | [5] 88.4% | [6] 35.5% | [7] 54.8% | [8] 49% | [9] 33.1%

Clc1ncccc1Nc1ccc2nnc(-c3ccncc3)n2n1
inactive: [1] 100% | [2] 75% | [3] 112% | [4] 101% | [5] 91.8% | [6] 116% | [7] 91.2% | [9] 71.3%

COc1ccc(C2c3ccc4ccccc4c3Oc3ncn(CCCn4ccnc4)c(=N)c32)cc1OC (stereo unspecified)
inactive: [1] 61% | [2] 38% | [3] 52.6% | [4] 67.4% | [5] 60.7% | [6] 40.3% | [8] 61.9% | [9] 26.9%

Cc1ccc(S(=O)(=O)c2c(COC(=O)c3cccc(C)c3)c(-c3ccccc3)nn2C)cc1
inactive: [1] 89.1% | [2] 103% | [3] 113% | [4] 91% | [5] 107% | [6] 123%
active: [8] -11.2% | [9] 1.41%

O=C(Nc1ccc(-c2nc3ccc(NC(=O)c4ccc(Cl)cc4)cc3[nH]2)cc1)c1ccc(Cl)cc1
active: [2] -5.85% | [3] -27.9% | [4] 9.32% | [7] 1.27% | [9] -24.9%
inactive: [1] 24.5% | [5] 27.2% | [6] 58.7%

COC(=O)C1=C(C)NC(C)=C(C(=O)OC)C(N2C(=O)CCC2=O)C1 (stereo unspecified)
inactive: [1] 88.7% | [2] 81.9% | [3] 123% | [4] 99% | [5] 92.6% | [6] 109% | [7] 35.3% | [8] 78.1% | [9] 37.3%

COc1ccc(-c2cn3c(C(=O)Nc4ccccc4Cl)c(-c4ccccc4)c4c3n2CCCC4)cc1
inactive: [1] 82.7% | [2] 62.8% | [3] 72.2% | [4] 80.9% | [5] 81.6% | [6] 74.9% | [7] 66% | [9] 62.8%

NNC(=O)CNC(=O)Nc1n[nH]c(=S)s1
inactive: [1] 98.1% | [2] 73.6% | [3] 107% | [4] 94.4% | [5] 98.3% | [6] 98.3% | [7] 93% | [8] 89.5% | [9] 83.3%

CCOC(=O)c1cnc2c(C)cccc2c1Nc1ccc(C(C)=O)cc1
inactive: [1] 29.9% | [2] 13.3% | [3] 10.7% | [4] 17.7% | [5] 12%
active: [7] 1.73% | [8] -4.17% | [9] -28.5%

COc1ccc(-c2nc(-c3ccccc3)c(-c3ccccc3)[nH]2)cc1OC1CCCCC1
inactive: [1] 81.6% | [2] 59.3% | [3] 115% | [4] 68.9% | [5] 71.7% | [7] 91.6% | [8] 79.4%

O=C(/C=C/c1ccccn1)c1ccc(OCc2nnc(-c3ccc(Cl)cc3)o2)cc1
inactive: [1] 33.2% | [3] 16.6% | [4] 27.3% | [6] 88.3% | [8] 17.2%
active: [2] -90.1% | [5] -25.7% | [9] -11.7%

Cc1ccc2cc3c(N)c4c(C)ccc(C)c4nc3nc2c1
active: [5] 7.98% | [9] -9.96%
inactive: [1] 63.9% | [2] 10.4% | [3] 66.6% | [4] 60.8% | [6] 41.9% | [7] 39.6%

CC1(C)CC2(C)OC2C2(C1)N=NC(=Nc1ccccc1)O2 (stereo unspecified)
inactive: [1] 61.9% | [2] 20.8% | [3] 13.6% | [4] 21.2% | [5] 57.4% | [6] 125% | [7] 10.7% | [8] 19.9% | [9] 11.3%

NC1(N2SC(S)=C3CCCC=C32)CCCCC1
inactive: [1] 104% | [2] 78.6% | [3] 99.5% | [4] 102% | [5] 97% | [6] 101% | [7] 105% | [8] 87% | [9] 86.9%

Cc1ccc(OCCCCCCNCCO)c(C)c1
active: [1] 7.94% | [2] -21% | [5] -8.91% | [7] 7.2%
inactive: [3] 28.9% | [4] 15.3% | [6] 35.3% | [8] 10.6% | [9] 11.2%

CC1CCCCN1CCCNC(=O)c1ccc2c(c1)sc1nc(-c3ccc(F)cc3)cn12 (stereo unspecified)
inactive: [1] 99.6% | [2] 77% | [3] 90.4% | [4] 101% | [5] 97.4% | [7] 82.8% | [8] 85.7% | [9] 78.1%

COc1ccc(-c2nc(-c3ccccn3)c(-c3ccccn3)n2CC(C)C)cc1OC1CCCC1
inactive: [3] 28.5% | [4] 16.8% | [5] 10.5%
active: [1] 8.15% | [2] -13.8% | [7] 1.08% | [8] -31.7%

O=C(CSc1ncccc1C(=O)O)Nc1ccc(Oc2ccccc2)cc1
inactive: [1] 102% | [2] 78.1% | [3] 105% | [4] 107% | [5] 95.8% | [6] 96.7% | [7] 99.6% | [8] 84.6% | [9] 78.2%

FC(F)(F)c1cccc(Nc2nc(-c3ccccc3)nc3ncccc23)c1
active: [6] -4.48% | [8] 7.45% | [9] -37.4%
inactive: [1] 75.8% | [2] 82.4% | [3] 94.2% | [4] 76.2% | [5] 40.4%

O=[N+]([O-])c1cc2c(ccc3occc32)o1
active: [4] 4.13% | [5] -19.7% | [6] -5.92%
inactive: [1] 32.4% | [2] 23.4% | [3] 35.7% | [8] 17.1% | [9] 10.9%

COc1ccccc1CNC(=O)C1c2ccccc2C(=O)N(CC(C)C)C1c1cccs1 (stereo unspecified)
inactive: [1] 76.6% | [2] 92% | [3] 75.9% | [4] 54.2% | [5] 53.4% | [6] 42.4% | [7] 24% | [8] 27.1% | [9] 17.3%

COc1ccc(/C=C2\N=C(c3ccccc3)N(c3ccc(-c4nc5ccc(C)cc5s4)cc3)C2=O)cc1
inactive: [1] 64.3% | [2] 34.2% | [3] 104% | [4] 80.7% | [5] 61.9% | [6] 93.6% | [8] 45.9% | [9] 80.2%

COc1ccc(/C=C2\NC(=O)NC2=O)cc1O
inactive: [1] 99.7% | [2] 106% | [3] 109% | [4] 105% | [5] 85.6% | [6] 91.2% | [7] 97.6% | [8] 99.5% | [9] 102%

CCCCc1c(CCC)c(=N)c2ccccc2n1C
active: [9] 6.82%
inactive: [1] 79.7% | [2] 65.6% | [3] 84.3% | [4] 78.4% | [5] 81% | [6] 75.9% | [7] 49.8%

CCOC(=O)c1cc2c(n1Cc1ccccc1)-c1oncc1CCC2
inactive: [1] 82.2% | [2] 62.5% | [3] 114% | [4] 83.8% | [5] 74% | [6] 74.7% | [8] 72% | [9] 14.1%

COc1nc2c(c(=O)n1C)N=C1c3ccccc3C(=O)C1C(c1ccccc1)N2 (stereo unspecified)
inactive: [1] 95.4% | [2] 78.9% | [3] 107% | [4] 94% | [6] 89.1% | [7] 103% | [8] 76.5%

COc1ccccc1C(=O)O/N=C(\N)Cc1cccc2ccccc12
inactive: [1] 67.3% | [2] 70.8% | [3] 120% | [5] 77% | [6] 95.1% | [7] 80.1% | [8] 79% | [9] 82.1%

O=C(Nc1ccccc1O)c1ccc(-c2ccc(Cl)cc2Cl)o1
inactive: [1] 89.8% | [2] 74% | [3] 102% | [4] 102% | [6] 86.4% | [7] 75.1% | [8] 65.6% | [9] 48.7%

CCCCCCCCCCOC(=O)c1ccccc1C(=O)OCCCC
inactive: [2] 81.3% | [3] 108% | [6] 121% | [8] 95.4% | [9] 100%

CCOC(=O)c1cc2c(n1Cc1cc(OC)c(OC)c(OC)c1)-c1oncc1CCC2
active: [7] 5.78% | [8] 7.85% | [9] 2.12%
inactive: [1] 32.1% | [2] 38.3% | [3] 85.2% | [5] 43.7%
